# Results published in the supplement of paper PMC6522484.
# ± gives the standard deviation of the averaged measurements.
# Legend:
# DLD1 [1] = assay: cell viability (CellTiter-Glo) relative to plate median (fraction of plate median); higher = more viable cells; settings: 5 µM; treatment time 24 h; reporter: 7TFP
# Outline: (§1)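 Stable lentiviral TCF/Wnt firefly luciferase reporters (7TFP or TCF4/Wnt) were present in the colorectal cancer cell lines used. These cells received library compounds at a final 5 µM for 24 h, and parallel plates were read for firefly luciferase or CellTiterGlo luminescence. Each well was normalised to the plate median, and the value reported is the mean of two independent replicates.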
# HCT116 = assay: as above; settings: 5 µM; treatment time 24 h; reporter: TCF4/Wnt
# Outline: as §1
# SW480 [2] = assay: as above; settings: 5 µM; treatment time 24 h; reporter: 7TFP
# Outline: as §1
# DLD1 [3] = assay: TCF/Wnt firefly luciferase reporter signal relative to plate median (fraction of plate median); higher = higher Wnt reporter signal; settings: 5 µM; treatment time 24 h; reporter: 7TFP
# Outline: as §1
# SW480 [4] = assay: as above; settings: 5 µM; treatment time 24 h; reporter: 7TFP
# Outline: as §1
compound,measurement,setting,value
CC(C)(O)[C@@H]1[C@H]2OC(=O)[C@@H]1[C@]1(O)C[C@H]3O[C@]34C(=O)O[C@H]2[C@]14C,cell viability,DLD1 [1],1.03 ± 0.046
same,cell viability,HCT116,0.949 ± 0.021
same,cell viability,SW480 [2],1.025 ± 0.0071
same,TCF/Wnt firefly luciferase reporter signal,DLD1 [3],1.02 ± 0.17
same,TCF/Wnt firefly luciferase reporter signal,SW480 [4],1.04 ± 0.089
O=C1CC[C@@]2(O)[C@H]3Cc4ccc(O)c5c4[C@@]2(CCN3CC2CC2)[C@H]1O5,cell viability,DLD1 [1],1.02 ± 0.093
same,cell viability,HCT116,0.914 ± 0.19
same,cell viability,SW480 [2],1.04 ± 0.035
same,TCF/Wnt firefly luciferase reporter signal,DLD1 [3],0.985 ± 0.12
same,TCF/Wnt firefly luciferase reporter signal,SW480 [4],1.03 ± 0.028
COc1ccc2c(c1)[nH]c1c(C)nccc12,cell viability,DLD1 [1],0.98 ± 0.028
same,cell viability,HCT116,0.904 ± 0.04
same,cell viability,SW480 [2],0.964 ± 0.036
same,TCF/Wnt firefly luciferase reporter signal,DLD1 [3],0.623 ± 0.067
same,TCF/Wnt firefly luciferase reporter signal,SW480 [4],0.625 ± 0.097
COc1ccc(C(CN(C)C)C2(O)CCCCC2)cc1 (stereo not given),cell viability,DLD1 [1],1.06 ± 0.014
same,cell viability,HCT116,0.972 ± 0.035
same,cell viability,SW480 [2],1.03 ± 0.044
same,TCF/Wnt firefly luciferase reporter signal,DLD1 [3],0.924 ± 0.069
same,TCF/Wnt firefly luciferase reporter signal,SW480 [4],0.907 ± 0.029
NCCc1ccc(O)cc1,cell viability,DLD1 [1],0.964 ± 0.11
same,cell viability,HCT116,0.93 ± 0.03
same,cell viability,SW480 [2],0.953 ± 0.036
same,TCF/Wnt firefly luciferase reporter signal,DLD1 [3],0.993 ± 0.15
same,TCF/Wnt firefly luciferase reporter signal,SW480 [4],1.07 ± 0.014
CC(=O)O[C@H]1C(=O)[C@@]2(C)[C@H]([C@H](OC(=O)c3ccccc3)[C@]3(O)C[C@H](O)C(C)=C1C3(C)C)[C@]1(OC(C)=O)CO[C@@H]1C[C@@H]2O,cell viability,DLD1 [1],0.951 ± 0.013
same,cell viability,HCT116,1.04 ± 0.021
same,cell viability,SW480 [2],0.9845 ± 0.0078
same,TCF/Wnt firefly luciferase reporter signal,DLD1 [3],0.95 ± 0.028
same,TCF/Wnt firefly luciferase reporter signal,SW480 [4],0.887 ± 0.076
CC(C)(C)NCC(O)c1cc(Cl)c(N)c(Cl)c1 (stereo not given),cell viability,DLD1 [1],1.01 ± 0.024
same,cell viability,HCT116,1.03 ± 0.05
same,cell viability,SW480 [2],0.922 ± 0.012
same,TCF/Wnt firefly luciferase reporter signal,DLD1 [3],0.97 ± 0.038
same,TCF/Wnt firefly luciferase reporter signal,SW480 [4],0.942 ± 0.0071
CC(C)=CC1C(C(=O)OCc2cccc(Oc3ccccc3)c2)C1(C)C (stereo not given),cell viability,DLD1 [1],0.971 ± 0.02
same,cell viability,HCT116,1.02 ± 0.037
same,cell viability,SW480 [2],0.985 ± 0.035
same,TCF/Wnt firefly luciferase reporter signal,DLD1 [3],0.988 ± 0.1
same,TCF/Wnt firefly luciferase reporter signal,SW480 [4],0.979 ± 0.0042
CC(Cc1ccc(O)cc1)NCC(O)c1cc(O)cc(O)c1 (stereo not given),cell viability,DLD1 [1],1.04 ± 0.068
same,cell viability,HCT116,1.1 ± 0.099
same,cell viability,SW480 [2],0.967 ± 0.012
same,TCF/Wnt firefly luciferase reporter signal,DLD1 [3],0.9645 ± 0.0035
same,TCF/Wnt firefly luciferase reporter signal,SW480 [4],0.945 ± 0.013
COc1cc2c(cc1O)CCN[C@@H]2C,cell viability,DLD1 [1],0.997 ± 0.0014
same,cell viability,HCT116,1.06 ± 0.099
same,cell viability,SW480 [2],1.015 ± 0.0071
same,TCF/Wnt firefly luciferase reporter signal,DLD1 [3],0.89 ± 0.16
same,TCF/Wnt firefly luciferase reporter signal,SW480 [4],0.966 ± 0.049
CC[C@H](C)[C@H]1O[C@]2(C=C[C@@H]1C)C[C@@H]1C[C@@H](C/C=C(\C)[C@@H](O[C@H]3C[C@H](OC)[C@@H](O[C@H]4C[C@H](OC)[C@@H](O)[C@H](C)O4)[C@H](C)O3)[C@@H](C)/C=C/C=C3\CO[C@@H]4[C@H](O)C(C)=C[C@@H](C(=O)O1)[C@]34O)O2.CO[C@H]1C[C@H](O[C@H]2[C@H](C)O[C@@H](O[C@@H]3/C(C)=C/C[C@@H]4C[C@@H](C[C@]5(C=C[C@H](C)[C@@H](C(C)C)O5)O4)OC(=O)[C@@H]4C=C(C)[C@@H](O)[C@H]5OC/C(=C\C=C\[C@@H]3C)[C@]54O)C[C@@H]2OC)O[C@@H](C)[C@@H]1O,cell viability,DLD1 [1],0.893 ± 0.083
same,cell viability,HCT116,0.931 ± 0.0028
same,cell viability,SW480 [2],1.01
same,TCF/Wnt firefly luciferase reporter signal,DLD1 [3],0.977 ± 0.089
same,TCF/Wnt firefly luciferase reporter signal,SW480 [4],0.987 ± 0.033
CCCCCCCCCCCC[C@@H](O)[C@H]1CC[C@H]([C@H](O)CCCC[C@H](O)CCCCC[C@@H](O)CC2=CC(C)OC2=O)O1 (stereo not given in full) [annonacin],cell viability,DLD1 [1],0.926 ± 0.076
same,cell viability,HCT116,0.933 ± 0.014
same,cell viability,SW480 [2],0.92 ± 0.092
same,TCF/Wnt firefly luciferase reporter signal,DLD1 [3],0.987 ± 0.075
same,TCF/Wnt firefly luciferase reporter signal,SW480 [4],0.923 ± 0.018
CC(C)CCCC1(C)C=Cc2c(O)c3c(c(CCC(C)C)c2O1)OC12C(CC4CC1C(C)(C)OC2(CCC(C)C(=O)O)C4O)C3=O (stereo not given),cell viability,DLD1 [1],1.08 ± 0.042
same,cell viability,HCT116,0.997 ± 0.0042
same,cell viability,SW480 [2],1.07 ± 0.092
same,TCF/Wnt firefly luciferase reporter signal,DLD1 [3],1.06 ± 0.014
same,TCF/Wnt firefly luciferase reporter signal,SW480 [4],1.06 ± 0.092
CNC(Cc1c[nH]c2ccccc12)C(=O)O (stereo not given),cell viability,DLD1 [1],1.06 ± 0.11
same,cell viability,HCT116,0.975 ± 0.0057
same,cell viability,SW480 [2],1 ± 0.011
same,TCF/Wnt firefly luciferase reporter signal,DLD1 [3],1.03 ± 0.13
same,TCF/Wnt firefly luciferase reporter signal,SW480 [4],0.98 ± 0.13
CC(CC(C(N)=O)(c1ccccc1)c1ccccc1)N(C)C (stereo not given),cell viability,DLD1 [1],0.995 ± 0.022
same,cell viability,HCT116,1.08 ± 0.035
same,cell viability,SW480 [2],1.01 ± 0.026
same,TCF/Wnt firefly luciferase reporter signal,DLD1 [3],1 ± 0.014
same,TCF/Wnt firefly luciferase reporter signal,SW480 [4],1.01 ± 0.028
COc1cccc(C2(O)CCCCC2CN(C)C)c1 (stereo not given),cell viability,DLD1 [1],0.997 ± 0.019
same,cell viability,HCT116,1.03 ± 0.047
same,cell viability,SW480 [2],1 ± 0.036
same,TCF/Wnt firefly luciferase reporter signal,DLD1 [3],1.09 ± 0.057
same,TCF/Wnt firefly luciferase reporter signal,SW480 [4],1.09 ± 0.021
COc1cccc2c1cc([N+](=O)[O-])c1c(C(=O)O)cc3c(c12)OCO3,cell viability,DLD1 [1],0.983 ± 0.052
same,cell viability,HCT116,1.06 ± 0.098
same,cell viability,SW480 [2],1.01 ± 0.018
same,TCF/Wnt firefly luciferase reporter signal,DLD1 [3],1.28 ± 0.12
same,TCF/Wnt firefly luciferase reporter signal,SW480 [4],1.1 ± 0.13
Cc1ccc(C[N+](C)(C)C)o1,cell viability,DLD1 [1],1 ± 0.026
same,cell viability,HCT116,1.025 ± 0.0071
same,cell viability,SW480 [2],1.02 ± 0.014
same,TCF/Wnt firefly luciferase reporter signal,DLD1 [3],0.864 ± 0.012
same,TCF/Wnt firefly luciferase reporter signal,SW480 [4],0.903 ± 0.027
C[C@@H]1O[C@@H](O[C@H]2C[C@@H](O)[C@]3(CO)[C@H]4[C@H](O)C[C@]5(C)[C@@H](C6=CC(=O)OC6)CC[C@]5(O)[C@@H]4CC[C@]3(O)C2)[C@H](O)[C@H](O)[C@H]1O,cell viability,DLD1 [1],0.99 ± 0.085
same,cell viability,HCT116,0.401 ± 0.29
same,cell viability,SW480 [2],1.02 ± 0.14
same,TCF/Wnt firefly luciferase reporter signal,DLD1 [3],0.128 ± 0.13
same,TCF/Wnt firefly luciferase reporter signal,SW480 [4],0.146 ± 0.12
O=C(NC(=O)c1c(F)cccc1F)Nc1cc(Cl)c(OC(F)(F)C(F)C(F)(F)F)cc1Cl (stereo not given),cell viability,DLD1 [1],0.985 ± 0.05
same,cell viability,HCT116,0.984 ± 0.066
same,cell viability,SW480 [2],0.987 ± 0.013
same,TCF/Wnt firefly luciferase reporter signal,DLD1 [3],0.907 ± 0.028
same,TCF/Wnt firefly luciferase reporter signal,SW480 [4],1.03
C/C(=C\c1csc(C)n1)[C@@H]1C[C@@H]2O[C@@H]2CCC[C@H](C)[C@H](O)[C@@H](C)C(=O)C(C)(C)[C@@H](O)CC(=O)O1 [Epothilone A],cell viability,DLD1 [1],1.09 ± 0.021
same,cell viability,HCT116,0.464 ± 0.073
same,cell viability,SW480 [2],1.14 ± 0.099
same,TCF/Wnt firefly luciferase reporter signal,DLD1 [3],0.732 ± 0.076
same,TCF/Wnt firefly luciferase reporter signal,SW480 [4],0.8595 ± 0.0078
COc1ccc(Cc2nccc3cc(OC)c(OC)cc23)cc1OC,cell viability,DLD1 [1],1.09 ± 0.085
same,cell viability,HCT116,1.01 ± 0.1
same,cell viability,SW480 [2],0.994 ± 0.066
same,TCF/Wnt firefly luciferase reporter signal,DLD1 [3],0.961 ± 0.052
same,TCF/Wnt firefly luciferase reporter signal,SW480 [4],1.07 ± 0.057
COC(=O)C(c1ccccc1)C1CCCCN1 (stereo not given),cell viability,DLD1 [1],1.025 ± 0.0071
same,cell viability,HCT116,1.05 ± 0.064
same,cell viability,SW480 [2],1.01 ± 0.035
same,TCF/Wnt firefly luciferase reporter signal,DLD1 [3],1.03 ± 0.021
same,TCF/Wnt firefly luciferase reporter signal,SW480 [4],1.04 ± 0.088
N[C@H](CO)Cc1ccccc1,cell viability,DLD1 [1],0.998 ± 0.059
same,cell viability,HCT116,0.982 ± 0.12
same,cell viability,SW480 [2],0.981 ± 0.0042
same,TCF/Wnt firefly luciferase reporter signal,DLD1 [3],0.901 ± 0.09
same,TCF/Wnt firefly luciferase reporter signal,SW480 [4],0.761 ± 0.19
COc1cc([C@@H]2c3cc4c(cc3[C@H](OC(C)=O)[C@H]3COC(=O)[C@H]23)OCO4)cc(OC)c1OC,cell viability,DLD1 [1],0.91 ± 0.17
same,cell viability,HCT116,0.567 ± 0.042
same,cell viability,SW480 [2],1.205 ± 0.0071
same,TCF/Wnt firefly luciferase reporter signal,DLD1 [3],0.759 ± 0.0078
same,TCF/Wnt firefly luciferase reporter signal,SW480 [4],0.702 ± 0.02
N[C@@H]1C[C@H]1c1ccccc1.N[C@H]1C[C@@H]1c1ccccc1,cell viability,DLD1 [1],1.02 ± 0.059
same,cell viability,HCT116,0.959 ± 0.0042
same,cell viability,SW480 [2],0.956 ± 0.033
same,TCF/Wnt firefly luciferase reporter signal,DLD1 [3],1.05 ± 0.17
same,TCF/Wnt firefly luciferase reporter signal,SW480 [4],0.892 ± 0.12
COc1cc2c(cc1O)C[C@H]1c3c(cc(O)c(OC)c3-2)CCN1C,cell viability,DLD1 [1],1.02 ± 0.095
same,cell viability,HCT116,1.06 ± 0.086
same,cell viability,SW480 [2],1.12 ± 0.13
same,TCF/Wnt firefly luciferase reporter signal,DLD1 [3],0.882 ± 0.033
same,TCF/Wnt firefly luciferase reporter signal,SW480 [4],1.01 ± 0.17
C[C@@H]1C[C@H](O)[C@@]2(O)[C@]13CC(=O)OC[C@@]2(C)[C@@](C)(O)C(=O)C3,cell viability,DLD1 [1],1.115 ± 0.0071
same,cell viability,HCT116,1.03 ± 0.068
same,cell viability,SW480 [2],1.04 ± 0.021
same,TCF/Wnt firefly luciferase reporter signal,DLD1 [3],1.05 ± 0.071
same,TCF/Wnt firefly luciferase reporter signal,SW480 [4],1.03 ± 0.054
CC(C)C[C@H](CN)CC(=O)O,cell viability,DLD1 [1],1.03 ± 0.073
same,cell viability,HCT116,1.05 ± 0.1
same,cell viability,SW480 [2],1.04 ± 0.014
same,TCF/Wnt firefly luciferase reporter signal,DLD1 [3],1.09 ± 0.064
same,TCF/Wnt firefly luciferase reporter signal,SW480 [4],0.936 ± 0.011
